Laboratory results: PubChem BioAssay
Activity calls are given as the source filed them.

Assays:
Albumin (Bos taurus) = Albumin (Bos taurus) (UniProt P02769); test: compounds binding labelled BSA control protein – biochemical, small-molecule microarray, Alexa647 label, 635/667 nm fluorescence, artefact control for SMM control protein annotation, profiling panel (AID 1118); conditions: BSA-A647 binding, fluorescence 635 nm, higher = more signal;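 further: score merges 667 nm emission intensity and signal-to-noise per printed compound spot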
Albumin (Bos taurus), sequence (P02769 whole entry, looked up): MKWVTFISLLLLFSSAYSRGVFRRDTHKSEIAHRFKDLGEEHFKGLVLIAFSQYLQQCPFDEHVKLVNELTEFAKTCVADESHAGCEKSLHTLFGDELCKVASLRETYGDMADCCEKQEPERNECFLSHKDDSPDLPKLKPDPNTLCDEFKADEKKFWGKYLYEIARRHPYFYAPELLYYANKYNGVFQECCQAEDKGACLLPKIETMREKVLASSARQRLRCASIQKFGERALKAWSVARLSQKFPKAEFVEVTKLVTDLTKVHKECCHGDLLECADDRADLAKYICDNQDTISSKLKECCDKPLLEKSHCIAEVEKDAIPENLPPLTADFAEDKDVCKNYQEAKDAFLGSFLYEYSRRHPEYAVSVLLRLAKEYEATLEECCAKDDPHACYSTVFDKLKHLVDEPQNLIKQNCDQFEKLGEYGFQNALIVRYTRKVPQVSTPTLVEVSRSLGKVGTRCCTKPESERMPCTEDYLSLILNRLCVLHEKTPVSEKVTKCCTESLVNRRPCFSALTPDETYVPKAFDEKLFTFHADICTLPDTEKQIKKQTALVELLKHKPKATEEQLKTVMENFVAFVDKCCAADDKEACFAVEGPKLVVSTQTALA

[1] = probe aXIP binding to arrayed compounds – biochemical, NeuroSMM set, 635/667 nm fluorescence, primary screen (AID 1119); conditions: small-molecule microarray, higher = more signal, called active from +8 up or from −8 down;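 further: probe is the protein aXip251-270 applied at 1 µg/mL to compound-printed slides; binding of probe to printed compounds measured as 667 nm fluorescence plus signal to noise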
[2] = probe aNOTCH3 binding on compound microarray – biochemical, small-molecule microarray, 635/667 nm fluorescence, primary screen (AID 1120); conditions: higher = more signal;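 further: probe is a biotin-tagged antibody raised against NOTCH3 rather than NOTCH3 protein; score merges spot fluorescence near 667 nm with spot signal to noise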
[3] = probe aNOTCH2 binding on compound microarray – biochemical, small-molecule microarray, 635/667 nm fluorescence, primary screen (AID 1121); conditions: higher = more signal;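 further: score merges feature fluorescence read at 667 nm with its signal to noise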
[4] = molecular target: Carbonic anhydrase 2 (Homo sapiens) (UniProt P00918); test: compounds binding carbonic anhydrase 2 – biochemical, small-molecule microarray, Alexa647-labelled CAII, profiling panel (AID 1122); conditions: CAII-A647 binding fluorescence, higher = more signal
[5] = COS7 lysate on small-molecule microarray, probe aHis, 635 nm (AID 1123); conditions: COS7 cell lysate, fluorescence, higher = more signal;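 further: z-score combines 667nm fluorescence intensity with signal-to-noise per printed compound spot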
[6] = probe aLAP1 signal on lysate-treated microarray – cell lysate, small-molecule microarray, COS7 lysate, primary screen (AID 1124); conditions: probe aLAP1, fluorescence, higher = more signal;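 further: lysate comes from COS7 cells expressing LAP1 and is applied at 0.3 µg/mL; score merges spot fluorescence near 667 nm with signal-to-noise over triplicate slides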
Sam68 (KHDRBS1) = test: compounds binding KHDRBS1 protein – biochemical, small-molecule microarray, 635 nm fluorescence, primary screen (AID 1125); conditions: higher = more signal;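 further: score merges 667 nm channel intensity with signal to noise over triplicate slides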
[7] = system: Chordin-like protein 2 (CHRDL2); test: compounds binding chordin-like 2 – biochemical, small-molecule microarray, 635 nm fluorescence, primary screen (AID 1126); conditions: fluorescence 635 nm, higher = more signal;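 further: printed compound slides probed with Chrdl2 protein at 4 µg/mL for 1 h at 4 C; score merges 667 nm emission intensity with signal to noise over three replicate slides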
[8] = molecular target: Concanavalin-A (Canavalia ensiformis) (UniProt P02866); test: compounds binding concanavalin A lectin – biochemical, small-molecule microarray, Alexa647 label, 635 nm, artefact control for SMM control protein annotation, primary screen (AID 1127); conditions: ConA-A647 binding fluorescence, higher = more signal;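 further: z combines 667 nm emission intensity with signal-to-noise across three replicate slides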
Concanavalin-A (Canavalia ensiformis), sequence (P02866 whole entry, looked up): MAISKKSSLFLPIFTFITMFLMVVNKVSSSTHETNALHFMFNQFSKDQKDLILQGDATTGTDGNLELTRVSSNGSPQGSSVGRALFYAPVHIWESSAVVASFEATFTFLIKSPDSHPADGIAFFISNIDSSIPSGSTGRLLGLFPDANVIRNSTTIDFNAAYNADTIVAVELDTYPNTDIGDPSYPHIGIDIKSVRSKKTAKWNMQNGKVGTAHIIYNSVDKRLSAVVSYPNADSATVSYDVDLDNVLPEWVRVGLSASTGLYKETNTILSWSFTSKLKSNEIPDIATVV

[9] = compounds binding Alexa647 anti-His antibody – biochemical, small-molecule microarray, 635 nm fluorescence, artefact control for SMM control protein annotation, primary screen (AID 1128); conditions: higher = more signal;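 further: score merges feature fluorescence with signal-to-noise for each printed compound spot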
[10] = system: Human papillomavirus type 1a E7 protein (residues 1-88); test: HPV1a E7 small-molecule binders, primary screen, biochemical, small-molecule microarray, residues 1-88, 635 nm (AID 1129); conditions: small-molecule microarray binding, fluorescence 635 nm; higher = more signal
[11] = molecular target: Focal adhesion kinase 1 (Homo sapiens) (UniProt Q05397); test: PTK2 protein binding on printed compound slides – biochemical, small-molecule microarray, 635/667 nm fluorescence, BSA, DTT, primary screen (AID 1130); conditions: 635 nm fluorescence, higher = more signal;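 further: composite of spot emission at 667 nm and signal to noise over triplicate slides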
Focal adhesion kinase 1 (Homo sapiens), sequence (Q05397 whole entry, looked up): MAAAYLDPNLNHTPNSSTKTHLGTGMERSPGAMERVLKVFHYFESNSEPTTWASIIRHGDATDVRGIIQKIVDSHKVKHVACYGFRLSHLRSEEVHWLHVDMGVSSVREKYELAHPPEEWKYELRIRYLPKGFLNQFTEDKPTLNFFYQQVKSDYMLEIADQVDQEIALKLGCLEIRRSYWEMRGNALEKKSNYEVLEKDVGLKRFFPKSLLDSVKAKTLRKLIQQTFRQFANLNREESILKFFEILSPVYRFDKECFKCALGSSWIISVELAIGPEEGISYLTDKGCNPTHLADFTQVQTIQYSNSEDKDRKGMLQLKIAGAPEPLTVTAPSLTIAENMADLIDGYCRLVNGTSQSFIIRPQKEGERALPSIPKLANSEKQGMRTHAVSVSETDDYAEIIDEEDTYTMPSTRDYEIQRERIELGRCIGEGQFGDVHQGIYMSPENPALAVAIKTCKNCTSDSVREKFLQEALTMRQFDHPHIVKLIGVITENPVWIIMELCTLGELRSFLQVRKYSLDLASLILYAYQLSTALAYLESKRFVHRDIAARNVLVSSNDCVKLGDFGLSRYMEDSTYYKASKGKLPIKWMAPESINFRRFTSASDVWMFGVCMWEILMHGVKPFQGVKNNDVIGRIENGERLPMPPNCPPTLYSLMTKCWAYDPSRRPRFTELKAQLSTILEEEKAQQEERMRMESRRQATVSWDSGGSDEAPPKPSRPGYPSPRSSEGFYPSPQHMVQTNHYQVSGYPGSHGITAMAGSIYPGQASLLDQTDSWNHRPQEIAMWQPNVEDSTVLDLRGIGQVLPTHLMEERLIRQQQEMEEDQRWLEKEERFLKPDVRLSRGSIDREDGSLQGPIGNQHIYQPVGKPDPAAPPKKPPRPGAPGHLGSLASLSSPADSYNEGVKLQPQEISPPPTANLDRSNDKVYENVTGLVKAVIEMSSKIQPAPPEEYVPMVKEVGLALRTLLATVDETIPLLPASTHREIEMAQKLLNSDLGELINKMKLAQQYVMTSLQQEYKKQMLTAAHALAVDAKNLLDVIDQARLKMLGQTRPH

[12] = system: Fibrinogen (Alexa647-labelled); test: Alexa647-fibrinogen binding to printed small molecules – biochemical, small-molecule microarray, 635/667 nm fluorescence, artefact control for SMM control-protein annotation, profiling panel (AID 1131); conditions: fibrinogen-A647 binding fluorescence, higher = more signal;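 further: z-score merges 667 nm fluorescence with per-spot signal-to-noise over triplicate slides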
[13] = molecular target: Follistatin (Homo sapiens) (UniProt P19883); test: FST protein binding to printed compounds – biochemical, small-molecule microarray, 635/667 nm fluorescence, primary screen (AID 1132); conditions: 635 nm fluorescence, higher = more signal
Follistatin (Homo sapiens), sequence (P19883 whole entry, looked up): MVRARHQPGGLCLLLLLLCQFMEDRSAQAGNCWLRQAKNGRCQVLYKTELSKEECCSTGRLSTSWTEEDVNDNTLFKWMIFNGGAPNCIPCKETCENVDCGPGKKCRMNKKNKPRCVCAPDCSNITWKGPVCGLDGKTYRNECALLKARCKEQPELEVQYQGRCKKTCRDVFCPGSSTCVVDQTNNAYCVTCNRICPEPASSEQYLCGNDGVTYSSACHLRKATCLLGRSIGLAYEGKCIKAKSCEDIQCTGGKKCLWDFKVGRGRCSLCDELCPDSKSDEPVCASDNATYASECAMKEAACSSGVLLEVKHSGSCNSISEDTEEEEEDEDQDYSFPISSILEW

[14] = molecular target: Fibroblast growth factor 2 (Homo sapiens) (UniProt P09038); test: basic fibroblast growth factor binding to printed compounds – biochemical, small-molecule microarray, 635/667 nm fluorescence, primary screen (AID 1133); conditions: FGF2, fluorescence 635/667, higher = more signal
Fibroblast growth factor 2 (Homo sapiens), sequence (P09038 whole entry, looked up): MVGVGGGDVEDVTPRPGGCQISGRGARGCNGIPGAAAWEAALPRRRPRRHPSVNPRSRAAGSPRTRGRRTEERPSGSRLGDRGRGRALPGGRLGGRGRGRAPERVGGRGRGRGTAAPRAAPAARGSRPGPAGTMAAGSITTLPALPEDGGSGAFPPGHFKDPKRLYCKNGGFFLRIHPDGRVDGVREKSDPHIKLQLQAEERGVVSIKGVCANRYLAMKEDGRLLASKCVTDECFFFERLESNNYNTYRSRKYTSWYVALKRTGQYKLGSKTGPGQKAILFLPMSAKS

[15] = JC-1 mitochondrial potential readout, lung cancer cells – cell-based, A549, JC-1 fluorescence, basal, 24 h, 100 nL, profiling panel (AID 1138); conditions: higher = more signal;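 further: A549 lung adenocarcinoma cells under basal conditions with no added stimulus; test concentration not given here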
Lefty1 = Lefty1 protein binding to printed compounds – biochemical, small-molecule microarray, 635/667 nm fluorescence, primary screen (AID 1139); conditions: fluorescence 635/667, higher = more signal
[16] = system: wheat germ agglutinin (Triticum aestivum), Alexa647-labelled; test: Alexa647-WGA lectin binding to printed small molecules – biochemical, small-molecule microarray, 635/667 nm fluorescence, artefact control for SMM control-protein annotation, profiling panel (AID 1140); conditions: WGA-A647 binding, 635 nm fluorescence, higher = more signal;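 further: score merges 667 nm feature emission with signal to noise over triplicate slides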
[17] = molecular target: Luciferin 4-monooxygenase (Photinus pyralis) (UniProt P08659); test: inhibition of purified Photinus pyralis luciferase – biochemical, luminescence, purified enzyme, 2006 set, primary screen (AID 1141); conditions: purified firefly luciferase, SteadyGlo luminescence, 30 min; higher = more signal, called active from +8 up or from −8 down;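 further: cell-free assay with purified firefly luciferase at 100 ng per well in PBS; test concentration not given here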
Luciferin 4-monooxygenase (Photinus pyralis), sequence (P08659 whole entry, looked up): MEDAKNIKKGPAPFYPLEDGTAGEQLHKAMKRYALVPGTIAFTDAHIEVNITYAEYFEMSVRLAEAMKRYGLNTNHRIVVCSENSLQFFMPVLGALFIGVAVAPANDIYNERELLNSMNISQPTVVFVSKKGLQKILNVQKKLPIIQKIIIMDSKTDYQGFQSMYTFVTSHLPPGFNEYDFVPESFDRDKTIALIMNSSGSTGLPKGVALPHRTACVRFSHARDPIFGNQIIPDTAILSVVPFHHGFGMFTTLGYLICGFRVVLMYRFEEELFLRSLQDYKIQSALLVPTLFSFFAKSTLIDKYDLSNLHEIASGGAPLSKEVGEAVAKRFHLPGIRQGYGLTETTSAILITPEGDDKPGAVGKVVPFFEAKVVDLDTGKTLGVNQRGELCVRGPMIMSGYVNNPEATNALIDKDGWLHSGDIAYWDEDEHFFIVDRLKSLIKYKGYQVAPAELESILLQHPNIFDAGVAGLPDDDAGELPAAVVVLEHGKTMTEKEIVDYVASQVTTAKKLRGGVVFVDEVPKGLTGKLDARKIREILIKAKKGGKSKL

SMILES | composite z-score (Albumin (Bos taurus)) | composite Z-score [1] | composite z-score [2] | composite z-score [3] | composite z-score [4] | composite z-score [5] | composite z-score [6] | composite z-score (Sam68 (KHDRBS1)) | composite z-score [7] | composite z-score [8] | composite z-score [9] | composite z-score [10] | composite z-score [11] | composite z-score [12] | composite z-score [13] | composite z-score [14] | z-score [15] | composite z-score (Lefty1) | composite z-score [16] | z-score [17]
COc1ccc(C#Cc2ccc3c(c2)[C@]2(C(=O)N3)[C@H](C(=O)NC[C@H](O)c3ccccc3)[C@H]3C(=O)O[C@H](c4ccccc4)[C@H](c4ccccc4)N3[C@@H]2c2ccc(O)cc2)cc1 | 0.186 | 0.658 (inactive) | 0.0585 | -0.139 | 0.566 | 2.46 | 0.624 | 1.29 | -0.0259 | 1.13 | 2.71 | 1.23 | 0.521 | 0.901 | 1.08 | 0.811 | -1.57 | 0.767 | 0.947 | 0.656 (inactive)
CCOC(=O)C[C@H]1[C@H](OC(=O)c2ccc(C(=O)c3ccccc3)cc2)[C@@H](NC(=O)c2ccc3ccccc3c2)c2cc(OCCCO)ccc2N1C(=O)Cc1ccc(OC)cc1 | 0.638 | -0.68 (inactive) | -0.0932 | -0.149 | 0.009 | 0.899 | 0.0147 | 0.484 | -0.197 | 0.114 | 0.0204 | 0.542 | 0.222 | 0.424 | 0.288 | 0.115 | 0.826 | 0.199 | 0.398 | 0.789 (inactive)
COC(=O)c1c(CC[C@@H](CO)NC(=O)NCCn2cc(C3(O)CCCC3)nn2)oc(C(C)=O)c1C(=O)OC | 0.351 | -0.79 (inactive) | -0.209 | -0.128 | 0.745 | 0.603 | -0.108 | 0.492 | -0.505 | -0.027 | 0.828 | 0.0881 | 0.182 | 0.292 | -0.273 | 0.247 | -0.415 | 0.199 | 0.128 | 0.7 (inactive)
CCCC[C@H]1OB(O)C[C@H]2C1=C(COC)C[C@H]1C(=O)N(C)C(=O)[C@H]12 | -0.126 | -0.618 (inactive) | -0.0328 | -0.201 | 0.39 | 0.502 | 0.0459 | 0.462 | 0.245 | 0.744 | 0.415 | -0.292 | 0.18 | 0.144 | 0.824 | 0.846 | 0.145 | 0.896 | 0.631 | -0.656 (inactive)
COc1ccc(CCNC(=O)[C@@H]2c3ccccc3C(=O)N(Cc3ccccc3Cl)[C@H]2c2ccc(CO)cc2)cc1 | 0.0645 | -0.145 (inactive) | -0.0647 | -0.0712 | 0.363 | 1.47 | 0.0463 | 0.579 | -0.014 | 0.207 | 0.218 | 1.14 | 0.224 | 0.435 | 0.495 | 0.187 | 2.4 | -0.0833 | 0.261 | -0.745 (inactive)
CC(C)C(O)C1C=CC2C(=O)NC(=O)C2N1Nc1ccc(Cl)cc1Cl (stereo not given) | 0.523 | 0.449 (inactive) | -0.0414 | -0.0659 | 0.751 | 1.78 | 1.33 | 0.531 | -0.827 | -0.478 | 1.03 | 1.19 | 1.08 | 0.921 | 0.345 | -0.292 | -0.518 | -0.556 | 1.35 | -0.089 (inactive)
C=CCN1C(=O)[C@]2(O[C@H](CCn3cc([C@H](O)c4ccccc4)nn3)[C@@H]([Si](C)(C)c3ccc(OC)cc3)[C@@H]2C)c2ccccc21 | -0.0698 | 0.0503 (inactive) | -0.253 | -0.156 | -0.238 | -0.011 | 0.0809 | -0.776 | -0.278 | -0.847 | -0.435 | -0.723 | -0.458 | -1.07 | -0.696 | -0.403 | -0.156 | -0.581 | 0.417 | 0.184 (inactive)
[N-]=[N+]=Nc1ccccc1[C@@H]1OC(c2ccc(OCCCO)cc2)=N[C@]1(Cc1ccccc1)C(=O)N1CCOCC1 | 0.309 | -0.174 (inactive) | 0.619 | 0.0117 | 0.312 | 2.23 | 0.115 | 1.31 | 0.0383 | 1.09 | 2.31 | 1.19 | 0.142 | 0.862 | 1.26 | 0.749 | 1.53 | 0.0367 | 0.923 | -5.98 (inactive)
C=CCNC(=O)[C@H]1[C@@H]2C(=O)O[C@@H](c3ccccc3)[C@@H](c3ccccc3)N2[C@@H](c2ccccc2OCCO)[C@]12C(=O)Nc1ccc(C#CCCO)cc12 | -0.066 | 0.313 (inactive) | -0.214 | -0.137 | 0.423 | 1.06 | 0.0894 | -0.0891 | -0.0022 | 0.801 | 1.12 | -0.231 | 0.191 | -0.205 | 0.0804 | 2.05 | 0.582 | -0.376 | -0.0387 | -0.412 (inactive)
C=C(CCCC)/C(=C/C[C@H](OC(=O)c1ccncc1)c1ccccc1OCCO)c1cnc2ccccc2c1 | 0.0803 | -0.153 (inactive) | 0.0259 | -0.182 | 0.862 | 1.25 | 0.406 | 1.16 | 0.66 | 1.14 | 0.997 | 1.08 | 0.166 | 0.47 | 1.27 | 0.912 | 0.957 | 1.14 | 1.14 | -0.372 (inactive)
COC(=O)[C@@]1(Cc2ccc(F)cc2)[C@H]2c3cc(C(=O)N(C)C)n(Cc4ccccc4)c3C[C@H]2CN1C(=O)c1ccccc1 | 0.816 | 0.0843 (inactive) | 0.215 | 0.0431 | 0.183 | 2.05 | 0.495 | 0.78 | -0.643 | 1.04 | 1.38 | 0.789 | -0.109 | 0.91 | 0.787 | -0.525 | 0.906 | 0.0954 | 1.16 | 2.14 (inactive)
